A selection: hits, their analogues and other compounds. The true share with any hit is near 4.6%.
ADAM17 inh = inhibitors of human ADAM17 | P78536 | recombinant ADAM17, EDANS/DABCYL FRET peptide cleavage | inhibition, % at 6.95 µM | actives 0.83% (n = 370,000) | AID 720648;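 active means inhibition above the mean of compounds lying between control limits plus 3 SD, set per campaign, cut at about 8.5% in these data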
NR3A LBD binder = NR3A (human) ligand-binding domain modulation | NR3A LBD differential scanning fluorimetry, Tm shift; 0% = protein alone, 100% = glycine-bound protein | Tm shift relative to glycine control, % at 25 µM | actives 2.5% (n = 340,000) | AID 1259313;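 active means melting temperature shift of at least 10% of the positive control shift, at one fixed dose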
FAS-TE inh = inhibitors of human fatty acid synthase thioesterase domain | recombinant FAS-TE, OMFH fluorogenic substrate, fluorescence endpoint | actives 0.67% (n = 360,000) | inhibition, % at 15 µM | AID 602261 | P49327;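 active means compounds whose normalised, plate-corrected inhibition of enzyme fluorescence in the single-dose primary screen is 50% or more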
proKLK7 act = activators of human kallikrein-7 zymogen. AID 652039. actives 0.9% (n = 370,000). purified proKLK7, EDANS-DABCYL substrate fluorescence; 100% is mature enzyme control, 0% vehicle. activation, % at 7 µM;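 active means activation above the mean of all tested compounds plus 3 SD, computed per campaign excluding outliers beyond control limits, cut at about 13% in these data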
ADAM10 inh = inhibits human ADAM10. AID 720582. inhibition, % at 7 µM. actives 0.62% (n = 370,000). recombinant ADAM10, EDANS/DABCYL FRET peptide cleavage, 3 h;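 active means inhibition above a per-campaign cutoff equal to the mean of compounds falling between control-based bounds plus 3 SD, cut at about 20% in these data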
Of the large screens only hits and unclear results are named; the others gave an inactive call; ! = a repeat was not active.

C[C@H](CO)N1C[C@H](C)[C@@H](CN(C)C(=O)Nc2ccc(C(F)(F)F)cc2)Oc2ccc(NC(=O)Nc3ccc4c(c3)OCO4)cc2C1=O	NR3A LBD binder 11
O=C(Nc1ccc(F)cc1)Nc1csc2ccccc12	NR3A LBD binder 34
COCCN1Cc2cc(C(=O)OC)c3c(c2C1=O)c1cc(OC)ccc1n3S(=O)(=O)c1ccc(C)cc1	none (no result: NR3A LBD binder, FAS-TE inh)
O=C(c1ccco1)N1CCC(Oc2cccnc2)CC1	none (no result: NR3A LBD binder, FAS-TE inh)
O=C(/C=C/c1ccccc1)NC(NC(=S)Nc1ccc(Cl)cc1)C(Cl)(Cl)Cl (stereo unspecified)	NR3A LBD binder 25
O=C(NC(c1ccccc1)c1ccccc1)c1ccc(Br)o1	none
CC(=O)c1cccc(NC(=O)c2cc(-c3cccs3)on2)c1	none
CCCCCc1ccc(NC(=O)OCCCN2CCC3(CCC(c4ccccc4)CC3)C2=O)cc1 (stereo unspecified)	none (no result: NR3A LBD binder, FAS-TE inh)
CSc1cccc(NS(=O)(=O)c2ccc(F)cc2)c1	none
Cc1ccc(OCCOc2ccc(Cl)cc2Cl)c(Br)n1	none (no result: NR3A LBD binder, FAS-TE inh, proKLK7 act)
O=C(C1CCC1)N1CCc2cc(S(=O)(=O)N3CCCC3)ccc21	none (no result: NR3A LBD binder, FAS-TE inh)
O=[N+]([O-])c1cccc(-n2cc3ccc([N+](=O)[O-])cc3n2)c1	NR3A LBD binder 14
C[C@@H]1OCN(C)[C@H]2C[C@H]3c4[nH]c5cccc(-c6cccc(F)c6)c5c4CCN3C(=O)[C@@H]12	none (no result: NR3A LBD binder, FAS-TE inh)
O=C(Nc1nc(-c2cc(Cl)sc2Cl)cs1)c1cccs1	NR3A LBD binder 14
CCOC(=O)c1sc(=S)n(C)c1NC(=O)c1ccccc1C	NR3A LBD binder 14
Cc1cc(C)nc(NS(=O)(=O)c2ccc(NC(=O)CN3C(=O)S/C(=C\c4ccccc4)C3=O)cc2)n1	NR3A LBD binder 11
CCOC(=O)CSc1ccc(-c2nc3ccccc3[nH]2)cn1	none
Fc1cc(F)c2nc(Nc3nc4cc5c(cc4s3)OCO5)sc2c1	NR3A LBD binder 16
C=CCn1c(=NC(=O)c2ccc(S(=O)(=O)N3CCCc4ccccc43)cc2)sc2cc(S(N)(=O)=O)ccc21	NR3A LBD binder 13
CN(CC(=O)Nc1ccc(F)cc1)S(=O)(=O)c1ccc2c(c1)c(=O)n(C)c(=O)n2C	NR3A LBD binder 10
CC(=O)Nc1ccc(C(=O)Nc2ccc(S(=O)(=O)N3CCOCC3)cc2)cc1	NR3A LBD binder 31
O=C(NCC1CCN(Cc2ccc(F)cc2)CC1)Nc1cc(F)ccc1F	NR3A LBD binder 10
CSCCC(NC(=O)COc1ccccc1)C(=O)OCC(=O)c1ccccc1 (stereo unspecified)	none
Cc1ccc(C(=O)CCC(=O)N2CCN(c3ccccc3O)CC2)cc1	NR3A LBD binder 19
COc1ccc(NC(=O)c2cc(-c3ccccc3Cl)on2)cc1	NR3A LBD binder 36.9
Cc1cc(Cl)c(OCCOCCN2CCC(C)CC2)c(Br)c1	NR3A LBD binder 17
CCCCS(=O)(=O)N1CCCc2nc(-c3ccccc3)ccc21	none (no result: NR3A LBD binder, FAS-TE inh)
Cc1ccccc1N(CC(=O)NC1CCCC1)C(=O)C1(C)CC(=O)N=C2C=CC=CN21 (stereo unspecified)	none
CC(=O)Nc1ccc(NC(=O)/C=C/c2cccc(C(F)(F)F)c2)cc1	NR3A LBD binder 18
O=C(N/N=C/c1cccs1)c1cccc(S(=O)(=O)Nc2ccc(Cl)cc2)c1	NR3A LBD binder 28
CCOc1ccccc1OCCCCOc1ccccc1F	NR3A LBD binder 25.4
O=C(Nc1ccc(F)cc1)c1cccc(N2C(=O)C3C4C=CC(C4)C3C2=O)c1 (stereo unspecified)	NR3A LBD binder 18
CC(C)C[C@@H]1COc2cccc(F)c2S(=O)(=O)N1C	none (no result: NR3A LBD binder, FAS-TE inh)
COC(=O)C1CN(Cc2cn(Cc3ccc(OC)cc3)nn2)CCS(=O)(=O)N1Cc1ccc(C)cc1 (stereo unspecified)	none (no result: NR3A LBD binder, FAS-TE inh)
CC(C)c1c(C(=O)N/N=C/C=C/c2ccccc2)nnn1-c1nonc1N	NR3A LBD binder 17
COC(=O)c1ccc(NC(=O)Nc2ccc(F)cc2F)cc1	none
COCCNC(=O)CN(c1ccc(C)cc1)S(=O)(=O)c1ccccc1	none
COc1ccc(C(=O)N/N=C/c2cc(Br)ccc2O)cc1OC	none
COc1ccc2ccccc2c1C=Nn1c(-c2cc(-c3ccccc3)n[nH]2)n[nH]c1=S	none (no result: NR3A LBD binder, FAS-TE inh)
COc1ccc(-c2cc(-c3ccccc3O)[nH]n2)cc1	none
CNC(=O)COC(=O)c1cc(-c2ccco2)nc2ccccc12	proKLK7 act 130
COc1cccc(NC(=O)Nc2nc3ncccn3c2-c2ccc(F)c(F)c2)c1	none (no result: NR3A LBD binder, FAS-TE inh)
COc1ccc(-c2c(C#Cc3ccsc3)c3cc(-c4ccc5[nH]ccc5c4)ccc3n2C)cc1	NR3A LBD binder 11
COc1ccccc1NC(=O)OCCN1CCCC12CCC(c1ccccc1)CC2 (stereo unspecified)	none (no result: NR3A LBD binder, FAS-TE inh, proKLK7 act)
O=C(OCc1cn(Cc2cc(F)ccc2F)nn1)N1CCOCC1	none (no result: NR3A LBD binder, FAS-TE inh)
O=C(NC(=S)Nc1nc(-c2ccccc2)cs1)c1ccco1	NR3A LBD binder 16
FC(F)(F)c1cc(CNC2CCC23CCCCC3)ccc1Cl (stereo unspecified)	none (no result: NR3A LBD binder, FAS-TE inh, proKLK7 act)
COC(=O)C1CN(C2CCCC2)CCS(=O)(=O)N1Cc1cn(Cc2ccc(C)cc2)nn1 (stereo unspecified)	none (no result: NR3A LBD binder, FAS-TE inh)
O=C1/C(=C/c2ccc([N+](=O)[O-])cc2)Oc2cc(O)ccc21	none
CC(C)CN1C(=O)C[C@@]2(C(=O)N(C)c3ccc(NS(=O)(=O)C4CC4)cc32)C1c1ccccc1 (stereo partly specified)	none (no result: NR3A LBD binder, FAS-TE inh)
Cc1ccc(NC(=S)N(Cc2cccs2)Cc2cc3cccc(C)c3[nH]c2=O)cc1	NR3A LBD binder 15
O=C(CSc1nnc(-c2ccccc2)n1-c1ccccc1)Nc1ccc(Oc2ccccc2)cc1	none (no result: NR3A LBD binder, FAS-TE inh)
CC(C)=CCCC1(C)C=Cc2c(c(C)cc3c2[nH]c2cc(O)ccc23)O1 (stereo unspecified)	NR3A LBD binder 19
C=CC[C@@H](CC(=O)N(CCO)Cc1ccccc1)C(=O)N[C@@H](COC(=O)[C@H](CC=C)CC(=O)OC(C)(C)C)Cc1c[nH]c2ccccc12	ADAM17 inh 22, ADAM10 inh 35
CCN1CC(c2ccccc2)C(c2ccc(Cl)cc2)=N1 (stereo unspecified)	NR3A LBD binder 12
O=C(Nc1ccc(F)cc1)Nc1cccc(Br)c1	NR3A LBD binder 43
Cc1ccnc(Nc2nc(-c3ccc(O)cc3)cs2)c1	NR3A LBD binder 17.9
CCOc1ccc2nc(N/C(N)=N/C(=S)Nc3ccc(C)c(C)c3)nc(C)c2c1	NR3A LBD binder 20.1
COc1cccc(CNC(=O)C2CCCN(c3ncccn3)C2)c1OC (stereo unspecified)	none (no result: NR3A LBD binder, FAS-TE inh)
CN1CCN(S(=O)(=O)c2ccc(Cl)cc2)CC1	NR3A LBD binder 14!
CCCCCC(=O)NC1CCCCN(Cc2ccc(C)cc2)C1=O (stereo unspecified)	none (no result: NR3A LBD binder, FAS-TE inh)
c1ccc(Cn2c(-c3ccco3)nc3nc4ccccc4nc32)cc1	none
O=C(O)CCCCCN1C(=O)/C(=C/c2cn(-c3ccccc3)nc2-c2cccs2)SC1=S	NR3A LBD binder 20
